The list is a sample of the results.
aSyn UTR act – Activators via SNCA 5'UTR binding, MLPCN; alpha-synuclein 5'UTR reporter, activators screen; activity score, % (tested at 7.5 µM), hits read low; hit rate 7.1% among 300,000; in the data active means activity score below about -60%
An asterisk follows results filed as active.

SMILES	aSyn UTR act
CCCOC(=O)Nc1ccc(N2CCCCC2)cc1	-67.3*
COc1cccc(CN(C)C(=O)CCc2nnc(-c3ccsc3)o2)c1	-79.7*
COc1ccccc1CCNC(=O)c1ccoc1C	-71.5*
CCN(CC)c1ccc2cc(C(N)=O)c(=N)oc2c1	-67.0*
CN(C)CCCN(C(=O)c1ccco1)c1nc2cc3c(cc2s1)OCO3	-185.1*
C1=C(CCNc2ncnc3nc[nH]c23)CCCC1	-116.1*
Cn1c(O)c(C=Nc2ccc(Br)cc2)sc1=O	-173.0*
Cn1c(CN2CCCCC2)nc2cc(NC(=O)c3cccs3)ccc21	-67.7*
c1cnc2c(OCc3nc4ccccc4[nH]3)cccc2c1	-293.0*
CN1C2CCC1/C(=C\c1ccccc1F)C(=O)/C2=C/c1ccccc1F	-89.4*
Cc1cccc(NC(=O)CSc2nnc(-c3n[nH]c4ccccc34)o2)c1	-180.0*
Cc1cc(OCc2nc(-c3cccnc3)no2)c(C)cc1Br	-68.5*
Fc1ccc2nc(Nc3nc4c(F)cccc4s3)sc2c1	-235.2*
Cc1nc(NC(=O)c2cccc(-c3cc4ccccc4oc3=O)c2)ccc1Br	-81.4*
COc1ccccc1N1CCN(C(=O)C2c3ccccc3Oc3ccccc32)CC1	80.9
C/C(=N\Nc1nc(N)cc(Cl)n1)c1ccc(F)cc1	-71.1*
COc1ccc2nc(NC3=NCCC3)sc2c1	-179.0*
Cc1nn(Cc2c(Cl)cccc2Cl)c(C)c1NC(=O)c1cn(-c2ccccc2)nc1-c1ccccc1	122.3
COCCN(CC(=O)NC1CCCCC1)C(=O)/C=C/C(=O)c1ccc(OC)cc1O	78.8
O=C(Nc1ccc(N2CCCCC2)c(Cl)c1)c1ccc2c(c1)OCCO2	-132.3*
COc1ccc2c(=O)c3ccccc3oc2c1	-146.8*
CCc1ccc(NC(=O)C2(C)Cc3ccccc3C(=O)O2)cc1 (stereo not drawn)	-142.0*
Cn1nc(-c2ccc(Cl)cc2)nc2c(=O)n(C)c(=O)nc1-2	110.4
CC(=O)Nc1ccc(O)c(-c2nc3ccccc3s2)c1	-326.2*
O=C(CCN1CCN(c2ccccc2)CC1)N/N=C/c1ccccc1O	70.6
SMILES	aSyn UTR act
CC(=O)c1cccc(NC(=O)CSCc2ccccc2)c1	-99.6*
COc1ccc2oc3ccc(OC)cc3c(=O)c2c1	-189.5*
O=C(CC1CCCC1)Nc1ccc(Br)cc1	-137.7*
COc1cc2ccccc2cc1C(=O)Nc1cccnc1	-138.6*
COc1cccc(Nc2nc(-c3ccc4c(c3)OCCO4)cs2)c1	-227.2*
CCOC(=O)c1ccc(NC(=O)c2cc3c(s2)CCC3)cc1	-153.7*
CCCCS/C(N)=N/N=C/c1cc(C)ccc1O	-76.4*
CC1CCc2nc(NCCO)nc(C(F)(F)F)c2C1 (stereo not drawn)	53.7
CCCCOc1ccc(-c2nnc(-c3ccncc3)o2)cc1	-124.1*
Cc1ccc(Nc2nnc(-c3ccc4c(c3)OCO4)o2)c(C)c1	-93.2*
COc1ccc(Cn2c(SCc3ccccc3C)nc3cc(OC)c(OC)cc3c2=N)cc1	92.9
CC(C)(C)c1ccc(/C=C(\c2nc3ccccc3[nH]2)S(=O)(=O)c2ccccc2)cc1	-77.7*
Cc1cc(C)nc(SCC(=O)OCC(=O)Nc2nc3ccccc3s2)n1	-69.8*
COc1ccc(/C(N)=N/OC(=O)c2ccc(C)c([N+](=O)[O-])c2)cc1	-165.4*
COC(=O)c1ccc(CN2C(=O)NC3(CCCCC3)C2=O)cc1	-124.0*
O=C(CSc1nnc(-c2cccs2)o1)N1CCCCC1	-99.1*
COc1ccc(CCC(=O)Nc2ccc(-c3noc(-c4ccc(OC)c(OC)c4)n3)cc2)cc1	-158.4*
O=C(NC(=S)Nc1ccccc1)c1ccc(Br)o1	-286.5*
CC(C)n1cc(CN2CCCC(C(=O)Nc3cccc(-c4cc5ccccc5[nH]4)c3)C2)cn1 (stereo not drawn)	58.2
Cc1c(Cl)c([N+](=O)[O-])nn1CCCC(=O)NCCc1ccccc1	-63.8*
O=C(COC(=O)c1ccccc1Cc1ccccc1)Nc1ccc(SC(F)F)cc1	-109.3*
Cc1nn(C)cc1/C=N/NC(=S)Nc1ccccc1	-136.7*
CCOC(=O)N1CCN(C(=O)CSCC(=O)Nc2nc(-c3ccc(OC)cc3)cs2)CC1	-96.8*
Cc1ccccc1-c1ccc(C(=O)Nc2cccc(F)c2)o1	-128.4*
Brc1ccc(-c2nnc(-c3cccnc3)o2)cc1	-143.8*
SMILES	aSyn UTR act
COc1ccc(C(=O)Nc2cccc(-c3ccc(N4CCOCC4)nn3)c2)cc1OC	-70.1*
Fc1ccc(CCNC(=S)Nc2ccc(F)cc2)cc1	-75.7*
COc1ccc(N=C2S/C(=C\c3ccc(N4CCOCC4)o3)C(=O)N2CCc2c[nH]c3ccccc23)cc1	-113.0*
Cc1cc(NC(=O)c2ccco2)ccc1-n1cnnn1	-76.7*
Cc1nn(Cc2ccccc2Cl)c2sc(C(=O)NCCCn3ccnc3)cc12	-105.0*
COc1ccc(C(=O)COc2ccccc2C#N)cc1	-126.7*
Cc1[nH]c2ccccc2c1/C=C/C(=O)c1ccccc1	-63.9*
COc1cccc(C(=O)OCC(=O)c2c[nH]c3ccccc23)c1O	-105.5*
CCCC(=NCCc1c(C)[nH]c2ccccc12)C1=C(O)CC(c2ccccc2)CC1=O (stereo not drawn)	86.5
O=C(NC(=S)Nc1ccc(Cl)cc1)c1ccccc1	-177.0*
COc1ccc(/C=N/NC(=O)CCn2cnc(-c3ccccc3)c2-c2ccccc2)cc1	55.9
CC(C)CC(=O)Nc1nnc(-c2ccco2)s1	-151.4*
COc1cccc(Nc2nnc(SCC3CCCCO3)s2)c1 (stereo not drawn)	-76.3*
Cc1ccc(NC(=O)c2ccc(OC(F)(F)F)cc2)cc1S(=O)(=O)N(C)C	-76.2*
CCOc1cc(CNc2ccc3c(c2)OCCO3)cc(Br)c1OCC(N)=O	-65.5*
COc1ccc(NC(=O)c2cc3ccccc3o2)cn1	-215.8*
Cc1ccc(Cn2nc(-c3ccccc3)nc2-c2ccccc2)cc1	-154.4*
CC(=O)/C=C(\C)Nc1c(C)n(C)n(-c2ccccc2)c1=O	-81.7*
NC(=O)c1ccc(CSc2nc3ccccc3s2)cc1	-100.9*
CN(C)c1ccc(/C=N/NC(=O)c2ccccc2Cl)cc1	-124.9*
COc1ccc2nc(-n3c(C)ccc3C)sc2c1	-62.2*
C=CCc1cccc2cc(C(=O)Nc3ccc(F)cc3)c(=O)oc12	-128.3*
CCN(CC)CCOC(=O)c1c(C)oc2ccc(OC)cc12	-111.9*
CC(C)=C1C2C=CC1C(C(=O)Nc1cccc(C)c1)C2C(=O)O (stereo not drawn)	-62.0*
O=C(c1ccc(F)cc1)c1ccc(N2CCCCC2)cc1	-144.5*
SMILES	aSyn UTR act
CC1=NN(c2ccccc2)C(=O)C1N=Nc1cccc(O)c1 (stereo not drawn)	-137.6*
O=C(Cn1cccc1C(=O)c1ccccc1)NCc1ccccc1Cl	-73.9*
Cc1ccc2c(COC(=O)c3ccccc3Cl)cc(=O)oc2c1	-135.5*
CCCCOC(=O)c1ccc(NC(=O)/C=C/c2cccs2)cc1	-87.9*
COc1ccc(-c2nc3ccc([N+](=O)[O-])cc3o2)cc1	-192.1*
Nn1c(SCc2ccccc2)nnc1-c1ccccn1	-70.3*
CC(C)(C)N1C(=O)c2ccc(C(=O)Nc3nccs3)cc2C1=O	-156.2*
Cc1nc(N)sc1N=Nc1ccc(Br)cc1	-253.9*
Cc1nc(N)sc1-c1csc(Nc2cccc(O)c2)n1	-78.7*
CC(C)(C)C(=O)NC(=S)Nc1sc2c(c1C(N)=O)CCC2	-87.8*
O=C(CCSc1ccccc1)Nc1nc2c(s1)CCCC2	-85.6*
COC(=O)N1N=C(c2ccc(Br)cc2)CC1(O)C(F)(F)F (stereo not drawn)	-125.7*

High-throughput results: PubChem BioAssay, Broad Institute
